A selection: hits, their analogues and other compounds. The true share with any hit is near 2.6%.
PABP1 MLLE inh = inhibitors of microRNA-mediated deadenylation, human PABP1 MLLE binding; P11940; GST-MLLE / FITC-PAM2 fluorescence polarization; inhibition, % at 20 µM; 360,000 tested, 0.36% active; AID 588489; in the data active = inhibition above about 35%, passing the limit was not always enough;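 also: plate controls were DMSO wells with GST-MLLE for no effect and wells lacking GST-MLLE protein for full effect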
PHOSPHO1 inh = blocks human PHOSPHO1 phosphatase activity | Q8TCT1 | recombinant PHOSPHO1, absorbance phosphatase assay | inhibition, % at 13.3 µM | 290,000 tested, 1.1% active | AID 1565; in the data active = inhibition above about 60%
Target sequence (Q8TCT1 whole entry, looked up): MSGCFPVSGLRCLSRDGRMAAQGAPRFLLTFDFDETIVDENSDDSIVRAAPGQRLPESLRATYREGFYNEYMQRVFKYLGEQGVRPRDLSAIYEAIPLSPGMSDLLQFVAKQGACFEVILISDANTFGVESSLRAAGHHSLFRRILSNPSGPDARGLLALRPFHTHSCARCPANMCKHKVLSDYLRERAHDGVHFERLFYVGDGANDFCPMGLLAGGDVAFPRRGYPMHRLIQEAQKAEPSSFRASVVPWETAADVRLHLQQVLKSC
PABP polyA inh = PABP-poly(A) binding inhibition. PABP-poly(A) RNA binding, fluorescence polarization. calls only at 35 µM. 290,000 tested, 1% active. AID 2014;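 also: calls also rest on retests at 20 µM and on dose response follow-up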
AI-2 QS modul = modulates the Vibrio harveyi AI-2 quorum sensing system; Vibrio harveyi JMH597 AI-2 luminescence/OD600 ratio, 9 h; stronger effect = lower value; strain lacks LuxN and CqsS sensors; 0 = neutral-control median; activity change, % at 7.5 µM; 300,000 tested, 0.4% active; in the data active = activity change below about -75%, passing the limit was not always enough; inconclusive = no clear call, values can overlap the other calls;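 also: luminescence divided by OD600 gain over 9 h not by final OD600 alone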
ABCB6 inh MLPCN = inhibitors of human ABC transporter ABCB6; Q9NP58; K562-ABCB6 porphyrin accumulation, flow cytometry, 1 h; stronger effect = lower value; fluorescence ratio to DMSO, % at 10 µM; 360,000 tested, 0.19% active; AID 602162;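 active = fluorescence ratio to DMSO below 75%, the collection mean minus 3 SD; inconclusive = too few cells collected in the well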;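 also: signal is porphyrin accumulated inside mitochondria; 100% equals median channel fluorescence of DMSO control wells; lower ratio means ABCB6 inhibition with less porphyrin fluorescence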
eIF4H FP inh = inhibitors of RNA binding by human eIF4H; 290,000 tested, 0.94% active; eIF4H fluorescence polarization binding assay; Q15056; AID 2012; inhibition, % at 35 µM;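 also: calls also rest on retests at 20 µM and on dose response follow-up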
* marks the source's active call; other numbers are inactive results; i = inactive; ? = inconclusive; . = not tested or not shown; + = active, no number. Unless noted, no rule for the calls is given here.

SMILES	PABP1 MLLE inh	PHOSPHO1 inh	PABP polyA inh	AI-2 QS modul	ABCB6 inh MLPCN	eIF4H FP inh
CCCCNC(=O)C(NC(=O)c1cccc(C(F)(F)F)c1)C(=O)c1ccccc1 (stereo not given)	12	.	.	.	101	.
Cc1cc(C)n2nc(SCC(=O)c3cc(C)n(-c4cc(C)on4)c3C)nc2n1	20	102*	i	15	96	4
COc1ccc(NC(=S)Nc2cc(C)[nH]n2)cc1Cl	-6	-133	i	30	102	-6
CC1CCCCN1c1nnc(NC(=O)c2cc(-c3ccc(Br)cc3)on2)s1 (stereo not given)	-7	34	+	18	99	87*
O=C(O)CCCN1C(=O)/C(=C\c2ccco2)SC1=S	26	-50	+	38	92	100*
CCc1ccc(NC(=S)NNC(=O)c2ccccc2OC(F)F)cc1	.	30	i	21	.	8
Cc1ccc(-c2nnc(-c3cc(C)on3)o2)cc1	7	61*	i	1	103	2
Cc1cc(C(=O)CSc2nnc(-c3ccccc3)n2-c2ccccc2)c(C)n1-c1ncn[nH]1	-24	75*	i	10	90	2
Cc1ccccc1N(CC(=O)N1CCN(Cc2ccccc2)CC1)S(C)(=O)=O	-8	.	.	.	100	.
CC1Oc2ccc(C#N)cc2N(Cc2cccc(F)c2)C1=O (stereo not given)	3	.	.	.	102	.
CCOc1ccc(NC(=S)NC(=O)c2c(Br)cnn2C)c([N+](=O)[O-])c1	19	-3	i	5	91	5
Cc1cc(NC(=O)CSc2nnc(-c3ccc(Br)o3)n2Cc2ccccc2)no1	-95	66*	i	12	94	-5
COc1ccc(C(=O)N2CCOCC2c2cc(C(=O)NCc3ccccc3)no2)cc1 (stereo not given)	-2	.	.	.	95	.
COc1ccc(C(=O)CSc2nnc(COc3ccc(C#N)cc3)n2-c2ccccc2)cc1	-43	35	i	12	100	-3
CC(C)NC(=O)c1ccc(CN2CCC(Cc3ccccc3)CC2)cc1	3	.	i	0	99	8
Cc1cc(C(F)(F)F)nn1CC(=O)NNC(=S)Nc1ccc(Cl)cc1	29	91*	i	16	100	5
Cc1ccc(C(=O)NCC(=O)N2CCC(Cc3ccccc3)CC2)cc1	-7	63*	i	21	99	-2
COc1ccccc1NC(=O)CC(=O)CSc1nnc(-c2ccc(C)cc2)n1C	-10	88*	i	19	98	1
Cn1cnnc1SCC(=O)N1CCN(C(=O)c2ccco2)CC1	6	28	i	51	103	-5
COC(=O)c1ccc(CSc2nnc(Nc3ccc(OC)cc3)s2)o1	-44	71*	i	21	94	6
CCOC(=O)C(C)On1c(-c2ccccc2)nc2ccc([N+](=O)[O-])cc21 (stereo not given)	15	1	i	12	100	-3
C=CCN(CC=C)Cc1cc(=O)oc2cc(C)c(C)cc12	-12	.	.	.	100	.
CCOC(=O)C1Nc2ccc(C(=O)O)cc2C2C=CCC12 (stereo not given)	50*	3	+	-4	117	96*
COc1ccc2c(c1OC)C(CC(C)=O)N1CCc3cc4c(cc3C1C2=O)OCO4 (stereo not given)	-4	.	.	.	105	.
Cc1ccc(CN2CCN(Cc3cc(=O)c4ccccc4[nH]3)CC2CCO)o1 (stereo not given)	11	22	i	11	94	58*
SMILES	PABP1 MLLE inh	PHOSPHO1 inh	PABP polyA inh	AI-2 QS modul	ABCB6 inh MLPCN	eIF4H FP inh
CC(C)N1CCC(C)(C(=O)Nc2cc(-c3ccccc3)nn2C)C1 (stereo not given)	-14	.	.	.	96	.
CC1C2C(C)N(C)C(=O)N(C)C2N(C)C(=O)N1C (stereo not given)	53*	-34	i	11	102	32
CC1(c2ccc(OC(F)F)cc2)NC(=O)N(CC(=O)Nc2ccc3[nH]c(=O)[nH]c3c2)C1=O (stereo not given)	-17	.	.	16	95	.
O=C1OC(c2cccs2)=N/C1=C/c1ccc(-c2cccc(C(=O)O)c2)o1	-87	-28	+	.	104	89
COc1ccc(NC(=O)NCc2ccc(Cl)cc2)cc1	0	27	i	-16	92	-3
CC1=C(C(=O)N2CCOCC2)CC(CC(=O)NCc2ccco2)C(=O)N1Cc1ccc(C(C)(C)C)cc1 (stereo not given)	-7	.	.	.	94	.
CC(=O)[C@@H]1[C@@H]2C(=O)N(c3ccc(F)c(Cl)c3)C(=O)[C@@H]2C2c3ccccc3C=CN21 (stereo not given in full)	.	9	i	17	.	59
NNC(=O)c1nc[nH]c1C(=O)Nc1ccccc1[N+](=O)[O-]	6	4	+	32	96	55*
COc1ccccc1/C=C/CN1CCC(Oc2cc(C(=O)NC3CC3)ccc2OC)CC1	-7	65*	i	4	103	3
S=c1[nH]nc(-c2ccco2)n1Cc1ccccc1	-3	79*	i	.	99	-7
CC(C)CC1C(=O)N(Cc2cn(CC3CCCCC3)nn2)CCS(=O)(=O)N1Cc1ccc(-c2cccc(CO)c2)cc1 (stereo not given)	4	.	.	.	85	.
CCOc1ccc(/C=N/n2nnnc2N)cc1O	0	62*	i	11	108	-8
O=C(Nc1ccc(F)c(Cl)c1)c1cc(C2CCCCN2C(=O)c2ccccc2)on1 (stereo not given)	17	.	.	.	104	.
COc1cc(C(O)c2nc(-c3cccc(C(C)C)c3)cs2)ccc1F (stereo not given)	5	.	.	.	98	.
O=C1/C(=C\c2ccco2)SC(=S)N1Cc1ccccc1	6	-108	+	7	103	76*
O=C(CCc1ccccc1O)N/N=C/c1ccc(Sc2cccc3cccnc23)o1	17	98*	i	32	96	-7
O=S1(=O)N[C@H](Cc2ccccc2)COc2cccc(N3CCN(Cc4ccccc4F)CC3)c21	.	.	.	.	96	.
O=C(O)c1cccc(-c2ccc(/C=C3/SC(=Nc4ccccc4)N(Cc4cccnc4)C3=O)o2)c1	-10	29	+	29	97	64*
O=C(NCc1cccs1)c1ccc2nc([C@@H]3O[C@H](CO)[C@H](O)[C@H](O)[C@H]3O)[nH]c2c1	0	.	.	.	97	.
Cc1nc(NC(=S)NC(=O)c2cccs2)ccc1Br	6	-15	i	-7	98	3
N#Cc1cccc(NC(=O)c2cc(C3CCCCN3S(=O)(=O)c3cccc4cccnc34)on2)c1 (stereo not given)	3	.	.	.	95	.
Cc1nn(CC(=O)Nc2ccccc2)c(=O)c2ccccc12	-1	16	i	-88*	101	5
COc1cccc(CC2CC(=O)N(c3ccc4c(C)cc(=O)oc4c3)C2=O)c1 (stereo not given)	12	61*	i	7	101	-2

Source: PubChem (several laboratories)
